According to PubChem BioAssay (NCATS):
Where “and” joins values, the source holds several entries; their conditions need not be identical. Identical values can stand only once. Records with an inconclusive call do not appear. Calls of active or inactive are those of the source. Unless noted, calls follow the shape of the dose curve; as a rule, active = well fitted curve in the direction sought with a large enough effect; inconclusive = small, poorly fitted or top-dose-only effect, or another doubt; inactive = no such curve, though single readings can be large; an effect the other way counts as inactive or inconclusive.

Columns and labels:
[1] = Cell Viability - N2a (AID 540); details: N2a mouse neuroblastoma cell viability; activity change, negative = cytotoxicity: at 92.2 µM (top of the series);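 also: cells exposed to compound for 40 h at 37 °C; plate controls were DMSO alone for no effect and tamoxifen control for full effect; nearly all actives have a fitted effect of over 45% in size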
Outline: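 Cytotoxicity was scored as loss of cellular ATP in N2a cells, a mouse neuroblastoma line. Compounds are applied in a qHTS concentration series for 40 hr at 37 °C.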

[2] = Cell Viability - NIH 3T3 (AID 541); details: NIH 3T3 cell viability, qHTS; activity change, negative = cytotoxicity: at 92.2 µM (top of the series); also: nearly all actives have a fitted effect of over 25% in size; also: potency is read from the fitted curve at half-maximal effect;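 as to activity change, negative = cytotoxicity: plate controls were DMSO alone for no effect and tamoxifen positive control for full effect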
Outline: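 Cells seeded at 1000/well, rested 5 hr at 37 °C, then dosed and incubated 40 hr at 37 °C. CellTiter-Glo added, 20 min room temperature, luminescence read. AC50 by Hill fit.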

[3] = Cell Viability - HUV-EC-C (AID 542); details: HUV-EC-C endothelial cell viability, qHTS; series mostly up to 92.2 µM; also: % is scaled to controls: 0 for no effect and ±100 for the full control effect; nearly all actives have a fitted effect of over 35% in size
Outline: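 Cells were seeded at 1000 per well and incubated 5 hr at 37 °C before compound addition. After 40 hr at 37 °C, CellTiter-Glo reagent was added for 20 min and luminescence read. AC50 values came from Hill-equation modelling.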

[4] = Cell Viability - H-4-II-E (AID 543); details: H-4-II-E rat hepatoma viability; series mostly up to 92.2 µM; also: nearly all actives have a fitted effect of over 35% in size; also: potency is read from the fitted curve at half-maximal effect
Outline: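 Cells seeded at 1500 per well and rested 5 hr; compounds added; 40 hr incubation at 37 °C; CellTiter-Glo added, 20 min at room temperature; luminescence read. Hill-equation fits gave AC50.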

[5] = Cell Viability - SH-SY5Y (AID 544); details: SH-SY5Y neuroblastoma cell viability; viability change, negative = cytotoxic: at 92.2 µM (top of the series); also: nearly all actives have a fitted effect of over 55% in size
Outline: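 Cells were plated at 1500 per well and allowed 5 hr at 37 °C. Compounds were added across a concentration range and incubated 40 hr at 37 °C. CellTiter-Glo was added for 20 min at room temperature before luminescence reading.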

[6] = Cell Viability - Renal Proximal Tubule (AID 545); details: renal proximal tubule cells viability; activity change, negative = cytotoxicity: at 91.7 µM (top of the series) unless noted; also: nearly all actives have a fitted effect of over 40% in size; also: potency is read from the fitted curve at half-maximal effect
Outline: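 In this qHTS format, normal rat kidney-derived proximal tubule cells in complete culture medium receive compound titrations, then sit 40 hours at 37 °C before luciferase-based ATP quantitation; potency is reported as AC50 from concentration-response curves.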

[7] = Cellular Toxicity (caspase-3) HUV-EC-C (AID 656); details: HUV-EC-C cells, caspase-3 activation (apoptosis), vehicle = 0, 100 µM tamoxifen = 100%; series mostly up to 92.2 µM
Outline: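 Concentration-dependent caspase 3/7 induction was assessed in HUV-EC-C cells exposed for 16 hours. Data scaled between DMSO and tamoxifen (100 uM) controls.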

[8] = Cellular Toxicity (caspase-3) MRC-5 (AID 659); details: MRC-5 cells, luminescence, normalized: DMSO 0%, 10 µM staurosporine 100%; series mostly up to 91.7 µM
Outline: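 Apoptosis readout in MRC-5 cells: luciferase light generated after caspase 3/7 cleaves a peptide-aminoluciferin substrate, measured post 16 hr compound incubation at 37 °C.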

[9] = Cellular Toxicity (caspase-3) Mesangial (AID 660); details: mesangial cells; Potency: caspase-3 activation; series mostly up to 91.7 µM;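 also: combined caspase 3 and 7 activity read by Caspase-Glo luminescence; cells exposed to compound for 16 h before the caspase read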
Outline: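 Seed cells derived from normal human renal glomeruli, incubate 5 h, add compounds across concentrations and incubate 16 h at 37 °C. Caspase 3/7 activation is then quantified by luciferase light, with AC50 derived by Hill modeling.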

[10] = Cellular Toxicity (caspase-3) Hek293 (AID 664); details: HEK293 caspase-3 activation, DMSO = 0%, 100 µM tamoxifen = 100%; at 92.2 µM (top of the series);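 also: cells exposed to compound for 16 h at 37 °C before readout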
Outline: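 qHTS, HEK293 (human embryonic kidney), 16 h cpd exposure in complete medium. Caspase-3/7 activation = luminescence increase; normalized to DMSO/100 uM tamoxifen; Hill-fit AC50.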

[11] = Cellular Toxicity (caspase-3) NIH 3T3 (AID 666); details: NIH 3T3 caspase-3 activation, apoptosis/toxicity, 0% DMSO, 100% is 100 µM tamoxifen; series mostly up to 92.2 µM;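 also: caspase signal read after 16 h compound exposure; 0% = DMSO basal and 100% = 100 µM tamoxifen stimulation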
Outline: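 Cells were plated at 1000 per well and incubated 5 hr at 37°C, then compound was added for 16 hr. Caspase-Glo 3/7 reagent followed for 20 min at room temperature before luminescence was read.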

[12] = Cell Viability - LYMP1-003 - Assay at 24 hr (AID 963); details: LYMP1-003 lymphoblastoid cell viability; series mostly up to 92.2 µM;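 also: plate controls were DMSO only for no effect and tetraoctylammonium bromide positive control for full effect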
Outline: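 Cytotoxicity is scored as a concentration-dependent fall in ATP-linked luciferase signal in human lymphoblastoid LYMP1-003 cells treated 24 hr at 37 C in complete culture medium.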

[13] = Cell Viability - LYMP2-003 (AID 965); details: LYMP2-003 lymphoblastoid cell viability; series mostly up to 92.2 µM;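 also: cells exposed to compounds for 24 h before reading; nearly all actives have a fitted effect of over 50% in size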; also: potency is read from the fitted curve at half-maximal effect;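 as to activity change, negative = cytotoxicity: 0% = DMSO only and full effect = 92 µM tetraoctylammonium bromide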
Outline: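 qHTS, human lymphoblastoid line, 2500 cells/well, complete medium. 24 h drug, 37 C. ATP-based luminescent readout; Hill-fit AC50.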

[14] = Cell Viability - LYMP2-015 (AID 971); details: LYMP2-015 lymphoblastoid cell viability; series mostly up to 92.2 µM;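 also: cells exposed to compound for 24 h; nearly all actives have a fitted effect of over 55% in size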; also: potency is read from the fitted curve at half-maximal effect
Outline: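 Cells are seeded at 2500 per well and incubated 5 hr at 37 C. Compounds are added across a concentration series for 24 hr at 37 C. CellTiter-Glo is added, and luminescence is read after 30 min at room temperature.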

[15] = Cell Viability - LYMP2-016 (AID 984); details: LYMP2-016 lymphoblastoid cell viability, qHTS; series mostly up to 92.2 µM;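 also: cells exposed to compound for 24 hours at 37 °C; nearly all actives have a fitted effect of over 55% in size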; also: potency is read from the fitted curve at half-maximal effect; as to activity change, negative = cytotoxicity: % is scaled to controls: 0 for no effect and ±100 for the full control effect
Outline: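 Concentration-dependent ATP depletion measured in LYMP2-016 lymphoblastoid cells, 24 h, 37 C; luciferase-based luminescent detection; Hill-equation AC50.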

[16] = Cell Viability - LYMP2-018 (AID 985); details: LYMP2-018 lymphoblastoid cells, viability (qHTS); series mostly up to 92.2 µM;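 also: compound exposure lasted 24 hr at 37 °C; nearly all actives have a fitted effect of over 50% in size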; also: potency is read from the fitted curve at half-maximal effect;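 as to activity change, negative = cytotoxicity: plate controls were DMSO only for no effect and tetraoctylammonium bromide at 92 µM for full effect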
Outline: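 Seed 2500 lymphoblastoid cells per well, incubate 5 hr at 37 C, add compound and incubate 24 hr at 37 C, add CellTiter-Glo, wait 30 min at room temperature, then read luminescence.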

[17] = biological target: Tumor necrosis factor (Homo sapiens) (UniProt P01375); test: qHTS assay to identify small molecules that stimulate Tumor Necrosis Factor-alpha (TNF-alpha) secretion (AID 651757; active = well fitted curve in the direction sought with a large enough effect in the signal ratio; the % refers to the signal ratio; also: 0% is about no effect); details: Human cells, HTRF 665/615 ratio; series mostly up to 92.2 µM
Outline: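 Human monocytic THP-1 cells are plated, treated with compound and held at 37 C for 17 hrs. Labeled anti-TNF-alpha antibody mixture is then added; after 3 hr at room temperature, TR-FRET signal reports secreted TNF-alpha.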

[18] = biological target: Peroxisome proliferator-activated receptor alpha (Homo sapiens) (UniProt Q07869); test: qHTS assay for small molecule agonists of the peroxisome proliferator-activated receptor alpha (PPARalpha) signaling pathway (AID 651778); details: PathHunter PPARalpha complementation, chemiluminescence, 6 h; max response: hits give high values; also: % of control where 0% means no effect
Outline: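 Cells plated at 2,000/well and held overnight at 37 C, 5% CO2, then compound added by pin tool for 6 hr; after PathHunter detection reagent and 60 min at room temperature, chemiluminescence from enzyme complementation was read.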

[19] = qHTS assay for cell viability of the p53RE-bla HCT-116 cell line (AID 743292); details: p53RE-bla HCT-116 viability, ATP luminescence, 16 h; series mostly up to 95 µM; also: nearly all actives have a fitted effect of over 55% in size; also: potency is read from the fitted curve at half-maximal effect; as to activity change, negative = cytotoxicity: % is scaled to controls: 0 for no effect and ±100 for the full control effect
Outline: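 ATP-based luminescent viability (CellTiter-Glo, 30 min RT) after 16 h compound treatment at 37 C of p53RE-bla HCT-116 cells, seeded at 4,000 cells/well and rested 5 h before dosing.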

[20] = Stat Signaling Pathway (AID 446; active = well fitted curve in either direction with a large enough effect, not every such curve was filed as active;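 also: ME-180 cervical cancer cells given 40 pM IL-6 alongside compound; SIE-controlled beta-lactamase reporter measured as 460/530 nm FRET emission ratio; % is scaled to controls: 0 for no effect and ±100 for the full control effect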); details: ME-180 (cervical carcinoma) SIE beta-lactamase reporter, IL-6 stimulated, 5 h; series mostly up to 17.2 µM
Outline: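 Normalization used AC90 stimulation (300 pM IL-6) and AC90 inhibition (125 nM pan-JAK inhibitor at 40 pM IL-6). The underlying signal is SIE-driven beta-lactamase in ME-180 cells after 5 h IL-6 exposure with compound.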

Sequence of Tumor necrosis factor (Homo sapiens) (P01375 whole entry, looked up): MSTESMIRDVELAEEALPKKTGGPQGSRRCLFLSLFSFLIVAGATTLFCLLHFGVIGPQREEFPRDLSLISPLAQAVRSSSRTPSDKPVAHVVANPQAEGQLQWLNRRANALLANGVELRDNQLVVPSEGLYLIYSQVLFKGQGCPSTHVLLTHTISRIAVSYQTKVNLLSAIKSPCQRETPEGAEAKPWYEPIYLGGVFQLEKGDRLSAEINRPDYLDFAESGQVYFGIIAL
Sequence of Peroxisome proliferator-activated receptor alpha (Homo sapiens) (Q07869 whole entry, looked up): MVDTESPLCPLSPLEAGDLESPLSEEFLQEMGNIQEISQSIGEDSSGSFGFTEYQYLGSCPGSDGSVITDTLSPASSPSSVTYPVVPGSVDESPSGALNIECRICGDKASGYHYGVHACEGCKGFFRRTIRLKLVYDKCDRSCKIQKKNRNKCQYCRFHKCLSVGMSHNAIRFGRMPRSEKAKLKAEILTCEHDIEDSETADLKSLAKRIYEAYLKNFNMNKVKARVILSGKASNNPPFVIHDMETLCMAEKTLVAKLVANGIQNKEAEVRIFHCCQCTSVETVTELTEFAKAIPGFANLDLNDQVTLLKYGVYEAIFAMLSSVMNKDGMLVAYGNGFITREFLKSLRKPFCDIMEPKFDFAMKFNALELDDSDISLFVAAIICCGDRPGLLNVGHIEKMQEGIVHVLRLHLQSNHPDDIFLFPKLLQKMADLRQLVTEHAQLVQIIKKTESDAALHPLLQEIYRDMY

FC(F)(F)c1ccc(Cl)cc1
inactive: activity change, negative = cytotoxicity [1] 6.85% | Potency [2] | Potency [3] | Potency [4] | Potency [5] | Potency [6] | outcome [7] | outcome [8] | Potency [9] | caspase-3 activation [10] 3.4% | outcome [11] | Potency [12] | Potency [13] | Potency [14] | Potency [15] | Potency [16] | Potency [17] | max response [18] 1.19% and -0.788% | Potency [19]

CCN(CC)CCN=C(C)c1c(O)n(-c2ccccc2OC)c(=O)[nH]c1=O
inactive: outcome [20]

Cn1c(O)c(C(=O)c2ccccc2Cl)c(=O)n(C)c1=O
inactive: outcome [20]

Oc1c(Br)c(Br)c(Br)c(Br)c1Br
inactive: Potency [2] | Potency [3] | Potency [6] | outcome [7] | outcome [8] | Potency [9] | outcome [11] | Potency [12] | Potency [13] | Potency [14] | Potency [15] | Potency [16] | Potency [17] | max response [18] 10% | Potency [19]
active: activity change, negative = cytotoxicity [1] -118% | Potency [4] 50.1 µM

O=[N+]([O-])C(Br)Br
active: activity change, negative = cytotoxicity [1] -119% | Potency [2] 31.6 µM | Potency [4] 31.6 µM | viability change, negative = cytotoxic [5] -98.3% | Potency [13] 25.1 µM | Potency [14] 10 µM | Potency [15] 15.8 µM | Potency [16] 12.6 µM
inactive: Potency [3] | Potency [6] | outcome [7] | outcome [8] | Potency [9] | caspase-3 activation [10] -9.23% | outcome [11] | Potency [12] | Potency [17] | max response [18] -3.58% | Potency [19]

[Cd+2].[Cl-].[Cl-]
active: activity change, negative = cytotoxicity [1] -109% | activity change, negative = cytotoxicity [2] -132% | Potency [4] 1.26 µM | Potency [6] 12.6 µM | Potency [14] 50.1 µM
inactive: Potency [3] | outcome [7] | outcome [8] | Potency [9] | caspase-3 activation [10] 1.43% | outcome [11] | Potency [13] | Potency [15] | Potency [16] | Potency [17] | max response [18] -8.85% | Potency [19]

ClC1=C(Cl)C2(Cl)C3C(Cl)C(Cl)CC3C1(Cl)C2(Cl)Cl (stereo not given)
inactive: Potency [2] | outcome [8] | Potency [9] | outcome [11] | Potency [12] | Potency [14] | Potency [15] | Potency [16] | Potency [17]
active: activity change, negative = cytotoxicity [1] -82.9% | viability change, negative = cytotoxic [5] -97.5% | caspase-3 activation [10] 204% | Potency [19] 50.1 µM

CC(=O)[O-].CC(=O)[O-].O.O.[Cd+2]
inactive: Potency [3] | outcome [7] | outcome [8] | Potency [9] | caspase-3 activation [10] 4.76% | outcome [11] | Potency [12] | Potency [13] | Potency [15] | Potency [16] | Potency [17] | max response [18] -7.81% | Potency [19]
active: activity change, negative = cytotoxicity [1] -111% | activity change, negative = cytotoxicity [2] -127% | Potency [4] 2.51 µM | Potency [6] 25.1 µM [primary cells of rat origin] | Potency [14] 39.8 µM
